Screening results deposited in PubChem by Milwaukee Institute for Drug Discovery.
NS3h inh CB – hepatitis C NS3 helicase inhibition, primary screen | 16,000 compounds, 1.6% hits | NS3h Cy5-dT15 DNA binding, fluorescence polarization | AID 687043 | inhibition, % at 100 µM;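 active = inhibition above the average over every tested compound plus 3 SD, cut at about 40% in these data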
Cy5 interf NS3h – counter-screen for HCV NS3 helicase inhibitors: fluorescence interference; Cy5-dT15 DNA with NS3h; actives lie on both sides; signal over control mean, under 1 quenches; fluorescence interference ratio at 100 µM; 16,000 compounds, 6% hits; AID 720488;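 active = compound fluorescence over control fluorescence at most 0.8, a quencher, or at least a set upper limit, an enhancer; inactive = ratio between 0.8 and the set upper limit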
Of the large screens only hits and unclear results are named; the others gave an inactive call. Only some compounds are listed: those with a hit (about 7.6% of all), similar ones and a draw of the others.

COc1cc(C(C)(C)C)cc(Br)c1O	none
CCOC(=O)c1cccc(NC(=O)c2ccco2)c1	Cy5 interf NS3h 0.68
Cc1cccc(N2C(=O)NC(=O)/C(=C\c3ccc(OCc4cccc(C(=O)O)c4)cc3)C2=O)c1	Cy5 interf NS3h 1.28
COc1cc(NC(=O)COc2cccc3ccccc23)cc(OC)c1	none
O=C1OC(c2ccc(F)cc2)=N/C1=C\c1ccc(Cl)cc1	none
COc1ccc(C(=O)N/C(=C/c2cccs2)C(=O)NCCN2CCOCC2)cc1	none
Cc1ccc(S(=O)(=O)NCCOc2ccccc2Cl)cc1[N+](=O)[O-]	Cy5 interf NS3h 0.79
Nc1ccc(C(=O)c2ccc(N)c(N)c2)cc1N	none
CC(=O)Nc1cc(-c2ccc(Cl)cc2)[nH]n1	Cy5 interf NS3h 0.669
CCCCOc1ccc(C2NC(=O)NC(C)=C2C(=O)OCC)cc1 (stereo unspecified)	none
CN(C)c1ccc(C2C(=C(O)c3ccccc3)C(=O)C(=O)N2c2cccnc2)cc1 (stereo unspecified)	none
O=C(NC(=S)Nc1ccc(-c2nc3ccccc3[nH]2)cc1)c1ccco1	none
CC1=NN(c2cccc(C(F)(F)F)c2)C(=O)/C1=C/c1ccc(N(C)C)cc1	none
CCOC(=O)C1=C(C)NC2=C(C(=O)CCC2)C1c1ccc(I)cc1 (stereo unspecified)	none
CCn1c(O)c(C=C2C=Nc3ccccc32)sc1=S	none
COc1ccc(OC)c(/C=C2/SC(=S)N(CNc3cccc(Cl)c3)C2=O)c1	Cy5 interf NS3h 0.6
Cc1ccc(-c2cc(NC(=O)c3ccc(Cl)cc3Cl)n[nH]2)cc1	none
CCOc1ccc(N(CC(=O)Nc2cccc(Br)c2)S(=O)(=O)c2ccc(SC)cc2)cc1	none
Cc1ccc(C(=O)/C=C(/N)C(F)(F)F)cc1	Cy5 interf NS3h 0.73
Cc1cc2c(cc1Br)NC(=O)C2=O	Cy5 interf NS3h 0.76
COC(=O)c1ccccc1NC(=O)c1cnn2c(C(F)(F)F)cc(-c3ccccc3)nc12	Cy5 interf NS3h 0.648
CCOC(=O)c1c(NC(=O)Cc2ccccc2)sc(C(=O)Nc2cc(C(F)(F)F)ccc2Cl)c1C	none
Nc1nc2c(s1)-c1ccccc1CC2	Cy5 interf NS3h 1.2
CCN1C(=O)/C(=C\c2cn(CCC#N)nc2-c2ccccc2)SC1=S	none
COc1ccc(OC)c(N(CC(=O)Nc2ccc(C(C)C)cc2)S(C)(=O)=O)c1	none
O=C1C2C3C=CC(C3)C2C(=O)N1c1cccc(-c2nc3ccccc3c(=O)o2)c1 (stereo unspecified)	Cy5 interf NS3h 0.761
Cc1ccc(NC(=O)/C(=C/c2ccccc2)c2ccccc2)cc1C	Cy5 interf NS3h 0.65
COC(=O)C1=C(C)NC2=C(C(=O)c3ccccc32)C1c1ccc(F)cc1 (stereo unspecified)	none
CCOc1ccc(N2C(=O)NC(=O)/C(=C\c3ccc(OCc4cccc(C(=O)O)c4)cc3)C2=O)cc1	none
Nc1cccc(NC(=O)c2ccco2)c1	none
COc1ccc2c(c1[N+](=O)[O-])CCC/C2=N\OC(=O)c1ccccc1SC	Cy5 interf NS3h 0.63
COc1c(Cl)ccc(Cl)c1C(=O)Nc1c(C)cccc1C(C)C	none
Cc1c(NC(=O)/C=C/c2cccc3ccccc23)c(=O)n(-c2ccccc2)n1C	none
Cc1cccc(OCC(=O)Nc2ccc3c(c2)OCO3)c1C	none
COc1ccc(N2C(=O)/C(=C\c3ccsc3)SC2=S)cc1	none
COc1ccc(C2Nc3ccccc3C(=O)N2Cc2ccccc2)cc1Cn1nc(C)c([N+](=O)[O-])c1C (stereo unspecified)	none
CCCCCNC(=O)c1ccc(C(=O)NCCCCC)cc1	none
Nc1ccc(S(=O)(=O)N2CCCCCC2)cc1	Cy5 interf NS3h 0.75
O=C(NCc1ccccc1)c1nn2c(C(F)(F)F)cc(-c3cccs3)nc2c1Cl	none
O=C(Nc1ccc(S(=O)(=O)Nc2ncccn2)cc1)c1cccc(Br)c1	none
O=C(Nc1cc(Cl)cc(Cl)c1)c1cc2ccccc2o1	none
O=C(C=C(O)c1ccc(F)cc1)C(F)(F)F	none
Cn1c2c(c(=O)n(C)c1=O)C(c1ccc(OC(=O)/C=C/c3ccc([N+](=O)[O-])cc3)cc1)C1=C(N2)c2ccccc2C1=O (stereo unspecified)	none
CC1=NN(C(=O)c2ccc([N+](=O)[O-])cc2)C(O)(c2ccc(Cl)cc2)C1 (stereo unspecified)	none
Cc1ccc(N2C(=O)NC(=O)/C(=C\c3ccc(Cl)cc3)C2=O)cc1	none
COc1ccc(O)c(/C=C2\SC(=S)N(Cc3ccccc3)C2=O)c1	none
O=C(NC(NC(=S)Nc1ccccc1[N+](=O)[O-])C(Cl)(Cl)Cl)c1ccco1 (stereo unspecified)	Cy5 interf NS3h 0.705
COc1ccccc1NC(=O)CSc1nsc(SCC(=O)Nc2ccccc2OC)n1	none
COC(=O)c1cc2nc(-c3ccc(OC)cc3)cc(C(F)(F)F)n2n1	none
CCc1nnc(NS(=O)(=O)c2ccc(NC(=S)NC(=O)/C=C/c3ccc(C(C)C)cc3)cc2)s1	NS3h inh CB 43.9
Cc1ccc(C2=NN(C(=O)OC(C)(C)C)C(O)(C(F)(F)F)C2)cc1 (stereo unspecified)	none
COc1ccc(/C=C2N=C(/C=C/c3ccccc3)OC/2=O)cc1	Cy5 interf NS3h 0.72
CCOC(=O)c1sc(NC(=O)c2ccc(OCC)c(Cl)c2)nc1C	NS3h inh CB 56.9
COc1ccc(/C=C/C(=O)N2CCOCC2)cc1Br	Cy5 interf NS3h 0.67
C=CCNC(=S)Nc1sc(C)c(C)c1C(=O)OCC	none
COc1ccc(S(=O)(=O)N2CCN(C(=O)c3cccs3)CC2)cc1	Cy5 interf NS3h 0.69
CN(C1=NC(=O)S/C1=C\c1ccc([N+](=O)[O-])cc1)c1ccc(O)cc1	none
O=C(O)CCC(=O)N1N=C(c2c(-c3ccccc3)c3cc(Cl)ccc3[nH]c2=O)CC1c1ccc([N+](=O)[O-])cc1 (stereo unspecified)	none
O=C1Nc2ccc([N+](=O)[O-])cc2C1=Nc1ccc(-c2ccc(N=C3C(=O)Nc4ccc([N+](=O)[O-])cc43)cc2)cc1	Cy5 interf NS3h 0.77
COc1ccc(CCNc2cc(N3CCN(C)CC3)ccc2[N+](=O)[O-])cc1OC	NS3h inh CB 46
CSc1ccc(S(=O)(=O)N(CC(=O)Nc2ccc(C)cc2C)c2ccc(C)cc2)cc1	none
COC(=O)c1ccccc1NC(=O)Cn1cnc([N+](=O)[O-])n1	Cy5 interf NS3h 0.686
Cc1ccc2ccc(S(=O)(=O)n3nc(C)cc3C)cc2c1	none
CC(COc1ccccc1)NC(=O)c1nn2c(C(F)(F)F)cc(-c3ccccc3)nc2c1Br (stereo unspecified)	Cy5 interf NS3h 0.63
O=C(/C=C\c1ccc2c(c1)OCO2)c1ccc(Cl)cc1	none
O=[N+]([O-])c1ccc(C=Nc2ccc(Cl)c([N+](=O)[O-])c2)s1	none
CCn1c2ccccc2c2cc(/C=N\NC(=O)c3cccc([N+](=O)[O-])c3)ccc21	none
Cc1ccc(/C=C2N=C(/C=C/c3ccccc3)OC/2=O)s1	none
Cc1cc([N+](=O)[O-])ccc1NC(=O)c1ccccc1	none
CSc1nc(-c2ccccc2)nc2[nH]ccc(=O)c12	Cy5 interf NS3h 0.694
CC(C)Oc1nc(-c2ccc(Br)cc2)nc2ccccc12	none
O=C(Nc1ccc2nn(-c3ccccc3)nc2c1)C(Cl)(Cl)Cl	Cy5 interf NS3h 0.69
COc1ccccc1C(=O)O/C(=C/c1nc2ccccc2n1C)c1ccccc1OC	none
COc1ccc(C2Nc3ccc4ccccc4c3C3=C2C(=O)CC(C)(C)C3)cc1[N+](=O)[O-] (stereo unspecified)	none
Cc1nc2c(C)c(-c3ccccc3)[nH]n2c(=O)c1C	none
Cc1ccc2nc(-c3ccc([N+](=O)[O-])cc3)cn2c1	none
COc1cc(/C=N\N2C(=O)CSC2=S)cc(Cl)c1OCCOc1ccc(Br)cc1	none
C=CCN1C(=O)/C(=c2\sc3n(c2=O)C(c2ccc(OC)c(OC)c2)C(C(=O)OC)=C(C)N=3)c2ccccc21 (stereo unspecified)	none
CCOc1ccc(S(=O)(=O)N(CC(=O)NC)c2ccc(C)cc2)cc1	Cy5 interf NS3h 1.2
